Test results published in PubChem BioAssay AID1159580 (chemical genetic matrix, 2015).
Out of some 5,500 compounds screened, about 2,000 (36%) were called active. Not shown: some 18% with an inconclusive outcome. Rule as the data show it: active = normalized growth mostly below about 0.91 (no sharp cut-off); inconclusive = no clear call, values can overlap the other calls; inactive = mostly above about 0.92. The list shows a part of the results.

Assay: chemical genetic growth profiling, strain panel (AID 1159580);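 also: tested at 20 µM; growth read once vehicle control cultures reached saturation at 30 °C; 1 = growth at the plate median or of vehicle wells; lower values mean less growth of the strain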
Conditions: growth OD

Measured: normalized growth

CCCN1C[C@H](CSC)C[C@@H]2c3cccc4[nH]cc(c34)C[C@H]21
inactive: S. cerevisiae deletion strains, locus YKL009W, strain mrt4, stronger effect = lower value 1.01 | S. cerevisiae deletion strains, locus YKL068W, stronger effect = lower value 1.02 | S. cerevisiae deletion strains, locus YKL085W, strain MDH1 (second series), stronger effect = lower value 1 | S. cerevisiae deletion strains, locus YKL085W, strain MDH1, stronger effect = lower value 1 | S. cerevisiae deletion strains, locus YKL160W, strain elf1, stronger effect = lower value 1.01 | S. cerevisiae deletion strains, locus YKL190W, strain CNB1, stronger effect = lower value 0.995 | S. cerevisiae deletion strains, locus YKR001C, strain vps1, stronger effect = lower value 1.02 | S. cerevisiae deletion strains, locus YKR026C, strain gcn3, stronger effect = lower value 1.02 | S. cerevisiae deletion strains, locus YKR091W, strain srl3, stronger effect = lower value 0.997 | S. cerevisiae deletion strains, locus YLL001W, strain dnm1, stronger effect = lower value 1 | S. cerevisiae deletion strains, locus YLL026W, stronger effect = lower value 1.01 | S. cerevisiae deletion strains, locus YLL041C, strain sdh2, stronger effect = lower value 0.995 | S. cerevisiae deletion strains, locus YLR027C, strain aat2, stronger effect = lower value 1 | S. cerevisiae deletion strains, locus YLR039C, strain RIC1, stronger effect = lower value 1.11 | S. cerevisiae deletion strains, locus YLR058C, strain SHM2, stronger effect = lower value 1.01 | S. cerevisiae deletion strains, locus YLR102C, strain apc9, stronger effect = lower value 1.03 | S. cerevisiae deletion strains, locus YLR113W, strain HOG1, stronger effect = lower value 1.06 | S. cerevisiae deletion strains, locus YLR221C, strain rsa3, stronger effect = lower value 1 | S. cerevisiae deletion strains, locus YLR258W, strain gsy2, stronger effect = lower value 1.01 | S. cerevisiae deletion strains, locus YLR262C, strain YPT6 (second series), stronger effect = lower value 1.07 | S. cerevisiae deletion strains, locus YLR262C, strain YPT6, stronger effect = lower value 1.09 | S. cerevisiae deletion strains, locus YLR268W, strain sec22, stronger effect = lower value 1 | S. cerevisiae deletion strains, locus YLR320W, strain mms22, stronger effect = lower value 0.984 | S. cerevisiae deletion strains, locus YLR330W, strain CHS5, stronger effect = lower value 0.999 | S. cerevisiae deletion strains, locus YLR342W, strain FKS1 (second series), stronger effect = lower value 1.01 | S. cerevisiae deletion strains, locus YLR342W, strain FKS1, stronger effect = lower value 1 | S. cerevisiae deletion strains, locus YLR357W, strain rsc2, stronger effect = lower value 0.982 | S. cerevisiae deletion strains, locus YLR370C, strain arc18, stronger effect = lower value 1.01 | S. cerevisiae deletion strains, locus YLR371W, strain rom2, stronger effect = lower value 1.02 | S. cerevisiae deletion strains, locus YLR384C, strain iki3, stronger effect = lower value 1 | S. cerevisiae deletion strains, locus YLR418C, strain cdc73, stronger effect = lower value 0.985 | S. cerevisiae deletion strains, locus YML016C, strain PPZ1, stronger effect = lower value 0.998 | S. cerevisiae deletion strains, locus YML032C, strain rad52, stronger effect = lower value 1.03 | S. cerevisiae deletion strains, locus YML120C, strain ndi1, stronger effect = lower value 1.02 | S. cerevisiae deletion strains, locus YML124C, strain tub3, stronger effect = lower value 1.02 | S. cerevisiae deletion strains, locus YMR058W, strain fet3, stronger effect = lower value 0.999 | S. cerevisiae deletion strains, locus YMR078C, strain ctf18, stronger effect = lower value 1.03 | S. cerevisiae deletion strains, locus YMR125W, strain sto1, stronger effect = lower value 1.02 | S. cerevisiae deletion strains, locus YMR129W, stronger effect = lower value 1.02 | S. cerevisiae deletion strains, locus YMR205C, strain PFK2, stronger effect = lower value 1.02 | S. cerevisiae deletion strains, locus YMR223W, strain ubp8, stronger effect = lower value 1.02 | S. cerevisiae deletion strains, locus YMR231W, strain pep5, stronger effect = lower value 1.02 | S. cerevisiae deletion strains, locus YMR263W, strain SAP30, stronger effect = lower value 0.979 | S. cerevisiae deletion strains, locus YMR307W, strain GAS1, stronger effect = lower value 1.03 | S. cerevisiae deletion strains, locus YNL067W, strain RPL9B, stronger effect = lower value 0.975 | S. cerevisiae deletion strains, locus YNL071W, strain lat1, stronger effect = lower value 1.02 | S. cerevisiae deletion strains, locus YNL128W, strain TEP1, stronger effect = lower value 0.984 | S. cerevisiae deletion strains, locus YNL153C, strain GIM3, stronger effect = lower value 0.983 | S. cerevisiae deletion strains, locus YNL183C, strain NPR1, stronger effect = lower value 0.991 | S. cerevisiae deletion strains, locus YNL209W, strain ssb2, stronger effect = lower value 1 | S. cerevisiae deletion strains, locus YNL233W, strain BNI4, stronger effect = lower value 0.981 | S. cerevisiae deletion strains, locus YNL248C, strain rpa49, stronger effect = lower value 0.945 | S. cerevisiae deletion strains, locus YNL250W, strain rad50, stronger effect = lower value 1 | S. cerevisiae deletion strains, locus YNL271C, strain bni1, stronger effect = lower value 1.02 | S. cerevisiae deletion strains, locus YNL298W, strain CLA4, stronger effect = lower value 1.02 | S. cerevisiae deletion strains, locus YNL307C, strain MCK1, stronger effect = lower value 1.03 | S. cerevisiae deletion strains, locus YNL322C, strain KRE1 (second series), stronger effect = lower value 1.01 | S. cerevisiae deletion strains, locus YNL322C, strain KRE1, stronger effect = lower value 1 | S. cerevisiae deletion strains, locus YNR049C, strain mso1, stronger effect = lower value 1.01 | S. cerevisiae deletion strains, locus YNR052C, strain pop2, stronger effect = lower value 1.02 | S. cerevisiae deletion strains, locus YOL006C, strain TOP1, stronger effect = lower value 0.966 | S. cerevisiae deletion strains, locus YOL012C, strain htz1 0.77 | S. cerevisiae deletion strains, locus YOL147C, strain pex11, stronger effect = lower value 1.02 | S. cerevisiae deletion strains, locus YOR001W, strain rrp6, stronger effect = lower value 0.983 | S. cerevisiae deletion strains, locus YOR061W, strain CKA2, stronger effect = lower value 0.992 | S. cerevisiae deletion strains, locus YOR069W, strain VPS5, stronger effect = lower value 0.989 | S. cerevisiae deletion strains, locus YOR070C, strain gyp1, stronger effect = lower value 0.997 | S. cerevisiae deletion strains, locus YOR080W, strain dia2, stronger effect = lower value 1.02 | S. cerevisiae deletion strains, locus YOR083W, strain WHI5, stronger effect = lower value 0.966 | S. cerevisiae deletion strains, locus YOR106W, strain vam3, stronger effect = lower value 1.01 | S. cerevisiae deletion strains, locus YOR136W, strain idh2, stronger effect = lower value 1.02 | S. cerevisiae deletion strains, locus YOR144C, strain elg1, stronger effect = lower value 1.01 | S. cerevisiae deletion strains, locus YOR184W, strain ser1, stronger effect = lower value 1.05 | S. cerevisiae deletion strains, locus YOR231W, strain MKK1, stronger effect = lower value 1.08 | S. cerevisiae deletion strains, locus YOR265W, strain rbl2, stronger effect = lower value 1.02 | S. cerevisiae deletion strains, locus YOR270C, strain vph1, stronger effect = lower value 1.07 | S. cerevisiae deletion strains, locus YOR290C, strain snf2, stronger effect = lower value 1 | S. cerevisiae deletion strains, locus YOR316C, strain cot1, stronger effect = lower value 1.02 | S. cerevisiae deletion strains, locus YPL051W, strain arl3, stronger effect = lower value 1.01 | S. cerevisiae deletion strains, locus YPL055C, strain LGE1, stronger effect = lower value 0.946 | S. cerevisiae deletion strains, locus YPL078C, strain atp4, stronger effect = lower value 1.01 | S. cerevisiae deletion strains, locus YPL106C, strain sse1, stronger effect = lower value 1.03 | S. cerevisiae deletion strains, locus YPL240C, strain hsp82, stronger effect = lower value 1.01 | S. cerevisiae deletion strains, locus YPL241C, strain CIN2, stronger effect = lower value 1.03 | S. cerevisiae deletion strains, locus YPL256C, strain CLN2, stronger effect = lower value 1.06 | S. cerevisiae deletion strains, locus YPR119W, strain clb2, stronger effect = lower value 1.02 | S. cerevisiae deletion strains, locus YPR141C, strain kar3, stronger effect = lower value 1.01 | S. cerevisiae deletion strains, locus YPR163C, strain tif3, stronger effect = lower value 1.02 | S. cerevisiae deletion strains, locus YPR167C, strain met16, stronger effect = lower value 1.02 | S. cerevisiae deletion strains, strain wtn01, stronger effect = lower value 0.995 | S. cerevisiae strains, strain wild type, stronger effect = lower value 0.997
